Compound activity: PubChem BioAssay, Broad Institute
aSyn 5UTR act – Activators via SNCA 5'UTR binding, MLPCN | alpha-synuclein 5'UTR reporter, activators screen | activity score, % (tested at 7.5 µM), hits read low | 300,000 compounds, 7.1% hits; in the data active = activity score below about -60%
The depositor's hits bear a star. Not all results are given here.

SMILES	aSyn 5UTR act
COc1cc2ccccc2cc1C(=O)NC(=S)Nc1cccc(C(=O)O)c1	-91*
Cc1cc(C)c2nc(C)cc(N/N=C/c3ccc(O)cc3)c2c1	112
Cc1ccc(C(=O)Nc2ncc(C)s2)o1	-119*
Cc1[nH]c2ccccc2c1C(=O)CSC(=S)N1CCCCC1	-159*
CC(=O)c1ccccc1OC(=O)c1ccc(-c2ccccc2)cc1	-78*
c1ccc2oc(SCc3cn4ccccc4n3)nc2c1	-111*
CC(=O)c1ccc(Nc2ccc(-c3ccccc3F)nn2)cc1	-172*
O=C(Nc1ccc2c(c1)CCC2)c1cnccn1	-175*
COc1ccc(-c2cc3nc(C)n(N)c(=O)c3s2)cc1	115
CNc1nc(-c2ccc(Cl)cc2)cs1	-204*
Cc1cccc(N=Nc2c(C)nn(-c3ccccc3)c2N)c1C	-124*
COc1ccc(NS(=O)(=O)c2cc(NC(=O)c3ccc(C)o3)ccc2N2CCCCC2)cc1	-62*
COc1ccccc1OCc1cc(C(=O)N2CC3C[C@@H]4CC2C[C@H](C3)C4)no1	-120*
Cc1cc(C(=O)Nc2cccc3cccnc23)ccc1[N+](=O)[O-]	-106*
COc1ccc(N2CCCC2)c(NC(=O)c2ccc([N+](=O)[O-])o2)c1	-70*
CCS(=O)(=O)c1nc(S(=O)(=O)c2ccc(C)cc2)c(N2CC(C)OC(C)C2)s1 (stereo not drawn)	-105*
CCC(=O)NCCc1nc2cc(NC(=O)c3ccccc3OC)ccc2n1C	-71*
Cc1ccc(C)c(NC(=O)c2cnn(-c3ccccc3)c2C)c1	-81*
C/C(=N\N=C\c1ccccc1F)c1nnn(-c2nonc2N)c1C	-79*
CCN(CC)C(=O)c1sc2nc(-c3ccc(OC)cc3)cn2c1C	-150*
COc1ccc(Nc2nccc3c2nnn3C)cc1	-144*
O=C1N=C(N2CCCCC2)S/C1=C\c1ccc(Br)cc1	-128*
CN(C(=O)c1ccc(-c2ccccc2)cc1)C1CCCCC1	-127*
O=C(CSc1ccc(-c2ccccn2)nn1)N1CCCCC1	-66*
S=c1[nH]nc(-c2ccncc2)n1/N=C/C(Cl)=C\c1ccccc1	-221*
SMILES	aSyn 5UTR act
Cc1ccc(-c2nc(N=Nc3ccc(O)cc3)n[nH]2)cc1	-182*
Cc1cc(C)nc(/N=C(\N)Nc2ccc(F)c([N+](=O)[O-])c2)n1	-124*
COc1ccccc1OCC(=O)Nc1ccc2c(c1)OCO2	-96*
CCOc1ccccc1-c1nc(-c2ccc(C)nc2OC)no1	-207*
O=C(Nc1ccccc1)c1ccc(-c2ccc(Br)cc2)o1	-93*
Cc1ccc(CSC2=Nc3ccccc3C3=NC(CC(=O)NCc4ccco4)C(=O)N23)cc1 (stereo not drawn)	-73*
COC(=O)N1N=C(c2ccccc2)CC1(O)C(F)(F)F (stereo not drawn)	-65*
CCc1ccc(NC(=O)c2sccc2-n2cccc2)cc1	-64*
COc1ccc(OC(=O)NCCc2ccccc2)cc1	-134*
O=C(Oc1ccc(-c2cnc3ccccc3n2)cc1)c1ccc(Cl)c([N+](=O)[O-])c1	-129*
CC(C)(C)c1ccc(OCc2nc(-c3ccccn3)no2)c(Br)c1	-190*
CC1CCCN(C(=O)Nc2ccc(Br)cc2Cl)C1 (stereo not drawn)	-91*
COc1cc(/C=N/Nc2nc(-c3ccc(S(=O)(=O)N(C)C)cc3)cs2)ccc1O	-78*
Brc1ccc(-c2cnc(-c3cccs3)o2)cc1	-171*
COc1ccc2nc(NC(=O)CSc3nc(SC)ns3)sc2c1	-110*
CCOc1ccc(C(=O)Nc2ncccc2Cl)cc1	-116*
CCc1nnc(NC(=O)c2cccc(C(=O)Nc3nnc(CC)s3)n2)s1	66
COc1ccc(C(=O)/C=C/c2ccc(OC)cc2OC)c(O)c1	-283*
COc1ccc2nc(NC(=O)c3ccc(NS(=O)(=O)c4cccs4)cc3)sc2c1	-67*
CCOC(=O)C(C)Oc1cccc2c(=O)n(CC(=O)NCc3ccccc3)ccc12 (stereo not drawn)	73
N/C(=N\OC(=O)COc1cc(Cl)c(Cl)cc1Cl)c1ccncc1	-174*
COc1ccc(N2CCN(C(=O)c3ccc(NS(=O)(=O)c4cccs4)cc3)CC2)cc1	-75*
COc1ccc(C2CC(c3ccc4ccccc4c3OC(C)=O)=NN2C(C)=O)cc1 (stereo not drawn)	-203*
CCCCOc1ncnc2c1[nH]c1ccc(C)cc12	-93*
Cc1ccc(-c2nc(-c3nccc4ccccc34)oc2-c2ccccc2)cc1	-137*
SMILES	aSyn 5UTR act
CCCC(=O)N1CCCC(c2nc(-c3cccc(OC)c3)no2)C1 (stereo not drawn)	-84*
Cc1ccc(Cn2c(O)c(N=NC(=S)Nc3ccccc3F)c3cc(S(=O)(=O)N4CCOCC4)ccc32)cc1	66
COc1ccccc1-n1cc([C@@H]2C[C@H]3CN(c4ccccc4)C(=O)[C@]34CCCN24)cn1	-362*
COc1ccccc1-c1nnc(NC(C)=O)s1	-91*
O=C(/C=C/c1ccc(N2CCC(c3ccccc3)=N2)cc1)c1ccccc1	-67*
COc1ccc(CC(=O)N(C)Cc2ccc(Cl)cc2)cc1S(=O)(=O)N1CCOCC1	-115*
COc1ccc(-c2nnc(NC(=O)C(C)C)s2)c(OC)c1	-101*
